The panel holds about 83,000 compounds, 20% with a hit somewhere; the sample as a whole holds those more often.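 The test compound was applied at a single concentration to cells in 96-well plates for 48 hours, and percent growth was recorded.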 Unmarked numbers belong to inactive results. Activity calls are given as the source filed them. Rule for the calls: active = growth percent below 10; inactive = the rest.
Legend:
Assay in all cases: NCI-60 one-dose screen, 48 h (100 = growth as untreated, 0 = no growth, -100 = all killed)
Conditions in all cases: 10 µM unless noted
[1] = system: SK-MEL-2 melanoma
[2] = system: EKVX NSCLC
[3] = system: SN12C renal
[4] = system: UO-31 renal
[5] = system: TK-10 renal
[6] = system: ACHN renal
[7] = system: CAKI-1 renal
[8] = system: A498 renal
[9] = system: CCRF-CEM leukemia
[10] = system: MOLT-4 leukemia

| SMILES | growth [1] | growth [2] | growth [3] | growth [4] | growth [5] | growth [6] | growth [7] | growth [8] | growth [9] | growth [10] |
| --- | --- | --- | --- | --- | --- | --- | --- | --- | --- | --- |
| COc1ccc(NC(=O)CSc2nnc(-c3cc(-c4ccc(S(N)(=O)=O)cc4)nc4ccccc34)n2-c2ccccc2)cc1 | 93% | 78.5% | 81.6% | 74.5% | 103% | 81.6% | 61.2% | 54.3% | 73.2% | 58% |
| N#Cc1c(N)nc(NCCO)nc1-c1ccc(F)cc1 | 108% | 89.9% | 103% | 92.8% | 106% | 100% | 95.9% | 89.1% | 112% |  |
| COc1ccc(OC)c(-c2c(C#N)c(-c3ccc(Cl)cc3)nc3c2c(-c2ccccc2)nn3-c2ccccc2)c1 | 102% | 102% | 95% | 81.4% | 103% | 102% | 67.9% | 113% | 98.8% | 86.1% |
| CCCCCCN(CCCCCC)c1ccc(/C=C2/SC(=O)N(c3nc(N4CCCC4)nc(N4CCCC4)n3)C2=O)c(C)c1 | 53.9% | 87.2% | 59.9% | 52.9% | 85.8% | 68.5% | 82.5% | 60.9% | 54.1% | 38.1% |
| NC(=O)c1ccc[n+]([C@@H]2O[C@H](COP(=O)([O-])OP(=O)(O)OC[C@H]3O[C@@H](n4cnc5c(N)ncnc54)[C@H](O)[C@@H]3O)[C@@H](O)[C@H]2O)c1 | 137% | 106% | 107% | 105% | 120% | 106% | 98.3% | 97.2% | 95.4% | 108% |
| COc1cc(C2CC(c3cc(OC)c(OCCCOc4ccc(-n5c(/C=C/c6ccccc6)nc6ccccc6c5=O)cc4)c(OC)c3)=NO2)cc(OC)c1OC (centres undefined) | 92.3% | 118% | 127% | 86.7% | 139% | 91.3% | 115% | 123% | 76.6% | 86% |
| O=C1/C(=C\c2cccnc2)SC(=S)N1CCc1ccc(O)cc1 | 66.5% | 64.7% | 18.4% | 37.4% | 38.5% | 29.4% | 30.5% | 85.1% | 23.9% | 68.6% |
| O=C(CSc1nnc(-c2ccc(NC(=O)c3cccnc3)cc2)o1)N[C@@H](Cc1ccc(O)cc1)C(=O)O | 99.8% | 110% | 94.4% | 85.1% | 106% | 98.6% | 92.4% | 117% | 96.6% | 99.8% |
| COC(=O)/C=C1\S/C(=N\NS(=O)(=O)c2ccc(C)cc2)N(c2ccccc2)C1=O | 107% | 100% | 98.6% | 90.8% | 109% | 104% | 96.6% | 80.6% | 101% | 93.9% |
| COc1cc(C2NC(=O)c3ccccc3N2)ccc1OCCCCCOc1c(OC)cc(C2=NOC(c3cc(OC)c(OC)c(OC)c3)C2)cc1OC (centres undefined) | 76.9% | 50.6% | 92.6% | 69.2% | 100% | 41.3% | 89.2% | 99.3% | 44.8% | 24.6% |
| COc1cc(C2CC(=O)Nc3c2c(C)nn3-c2nc3ccccc3[nH]2)cc2c1OCC(=O)N2 (centres undefined) | 68.1% | 79.3% | 76.3% | 51.9% | 87.3% | 70.4% | 95.1% | 21.4% | 12.7% | -20.1% (active) |
| CCCCC1CCCCN1C(=O)OCC (centres undefined) | 101% | 122% | 103% | 88.7% | 92.7% | 103% | 101% | 102% | 108% | 115% |
| COc1ccccc1N1C(=O)/C(=C/C2=Cc3ccccc3OC2)SC1=S | 110% | 95.3% | 97.4% | 88.3% | 84.3% | 96.9% | 85.2% | 40.7% | 90.5% | 94.6% |
| COc1ccc2c(c1)C(=O)/C(=C/c1cccc(OCC(=O)Nc3nc(C)c(C)s3)c1)O2 | 59.9% | -45.3% (active) | 3.1% (active) | -79.1% (active) | -14.3% (active) | -56.5% (active) | -81.5% (active) | 97.2% | -69.6% (active) | -65.4% (active) |
| Cc1ccc(/C=C/c2c(C(=O)/C=C/c3ccc(C(F)(F)F)cc3)c(C)nc3ccccc23)cc1 | -20% (active) | -31.6% (active) | -61.7% (active) | -98% (active) | -71.1% (active) | -100% (active) | -91.1% (active) | -80.8% (active) | 9.01% (active) | -4.49% (active) |
| O=C(c1ccccc1)c1c(/C=C/c2ccc(Cl)cc2)nc2ccccc2c1/C=C/c1cccs1 | 103% | 88.2% | 90.2% | 82.9% | 99% | 93.8% | 81.2% | 77.1% | 96.4% | 94.2% |
| NC(N)=Nc1nc2ccccc2n2c1nc1ccccc12 | 70.3% | 36.3% | 28.3% | 34.3% | 46.2% | 11.7% | 23.2% | 52.5% | 25.7% | 7.99% (active) |
| CCCCCCCCCOc1c(OC)cc(C2CC(=O)Nc3c2c(C)nn3-c2nc3ccccc3[nH]2)cc1OC (centres undefined) | -40.4% (active) | -83.5% (active) | -33.3% (active) | -95.5% (active) | 4.51% (active) | -24.6% (active) | -73.2% (active) | -35.3% (active) | 19.1% | 11.2% |
| Cn1c(=O)c2c(nc(Cl)n2CCl)n(C)c1=O | 89.9% | 112% | 106% | 93.4% | 95.6% | 104% | 98.5% | 118% | 84.9% | 99.7% |
| CCN(CCNc1ccc(C)c2sc3ccccc3c(=O)c12)CC(C)(C)O | 77.3% | 101% | 101% | 70.2% | 89.7% | 79.7% | 79% | 81% | 39.9% | 40% |
| COc1cc2nc(Cl)nc(Nc3ccc(S(=O)(=O)Nc4nccs4)cc3)c2cc1OC | 102% | 93.9% | 95.7% | 85.4% | 119% | 88.2% | 88.2% | 136% | 117% | 99.3% |
| CC(=O)N1C(=S)NC(=O)C1Cn1c(-c2ccccc2)nc2ccccc21 (centres undefined) | 109% | 96.3% | 98.6% | 80.8% | 121% | 100% | 90.4% | 70.7% | 97.1% | 96.5% |
| COc1ccc(C2=NN(C(=O)c3cc(OC)c(OC)c(OC)c3)C(c3ccc(Cl)cc3)C2)cc1OC (centres undefined) | 39.5% | 53.4% | 39.5% | 34.4% | 25.4% | 43.3% | 26.6% | -1.72% (active) | -2.55% (active) | 9.1% (active) |
| COc1cccc(-c2nc3sccn3c2-c2ccnc(NCCNS(=O)(=O)c3ccc(C(F)(F)F)cc3)c2)c1 | 47.5% | 40.4% | 40.7% | -23.8% (active) | 49.2% | -60.2% (active) | 34.5% | 18.9% | 22.6% | 13.7% |
| COc1cc(OC)cc(C2CC(=O)Nc3c2c(C)nn3-c2nc3ccccc3[nH]2)c1 (centres undefined) | 38.4% | 17.7% | 20% | 13.1% | 24.2% | 19.3% | 30.3% | -10.1% (active) | 4.69% (active) | -8.06% (active) |
| CC1(C)CC(=O)CC2(C1)N=C(N)Nc1nc3ccccc3n12 (centres undefined) | 100% | 102% | 100% | 96.6% | 105% | 91.9% | 105% | 99.7% | 93% | 82.3% |

— PubChem BioAssay (NCI)
